Bioassay records: PubChem BioAssay, several laboratories
A selection: hits, their analogues and other compounds. The true share with any hit is near 3.8%.
PAFAH2 FP inh = PAFAH2 (human) inhibition; Q99487; recombinant PAFAH2, FP-rhodamine activity probe, fluorescence polarization; inhibition, % at 3.39 µM; 340,000 tested, 0.99% active;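 active = inhibition above the mean over all tested compounds plus 3 SD, cut at about 30% in these data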;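 note: inhibitors block probe labeling of enzyme so polarization drops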
M18AAP inhibitor = PfM18AAP enzyme inhibition; recombinant PfM18AAP, H-Glu-NHMec fluorogenic cleavage; inhibition, % at 7.35 µM; 290,000 tested, 1.2% active; AID 1822;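 active = inhibition above the campaign mean inhibition over all tested compounds plus 3 SD, cut at about 28% in these data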
PAFAH1B3 inh = PAFAH1B3 (human) inhibition. inhibition, % at 3.39 µM. recombinant PAFAH1B3, FP-rhodamine probe, fluorescence polarization. Q15102. 340,000 tested, 0.28% active. AID 492972;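 active = inhibition above the screen-wide average of all tested compounds plus 3 SD, cut at about 25% in these data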
Target sequence (Q15102 whole entry, looked up): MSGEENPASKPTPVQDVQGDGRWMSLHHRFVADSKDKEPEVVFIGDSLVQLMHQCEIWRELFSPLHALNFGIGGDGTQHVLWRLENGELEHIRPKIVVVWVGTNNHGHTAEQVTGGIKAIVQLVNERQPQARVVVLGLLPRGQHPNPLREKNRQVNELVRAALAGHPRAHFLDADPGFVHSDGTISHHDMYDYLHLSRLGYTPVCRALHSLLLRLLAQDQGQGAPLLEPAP
PAFAH1B2 inh = blocks human PAF acetylhydrolase 1b catalytic subunit 2; P68402; recombinant PAFAH1B2, FP-rhodamine activity probe, fluorescence polarization; inhibition, % at 3.39 µM; 340,000 tested, 1.2% active; AID 492953;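 active = inhibition above the mean of all tested compounds plus 3 SD, cut at about 24% in these data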
DSG3 Ab inh = inhibitors of pemphigus antibody binding to human desmoglein-3 | P32926 | DSG3-coupled beads, scFv-anti-DSG3-GFP binding, flow cytometry; stronger effect = lower value | binding (percent of control), % at 10 µM | 310,000 tested, 0.48% active | AID 588358;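 active = binding more than 3 SD below its plate's average and above zero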;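 note: hits lower antibody fragment binding to DSG3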
pPAFAH FP inh = inhibitors of human plasma PAF acetylhydrolase (pPAFAH). inhibition, % at 3.39 µM. recombinant pPAFAH, FP-rhodamine probe fluorescence polarization. 330,000 tested, 1.5% active. AID 463082;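 active = inhibition above the mean inhibition across the screen plus 3 SD, cut at about 25% in these data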;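 note: inhibitors block binding of the rhodamine activity-based probe so polarization drops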
Target sequence (Q13093 whole entry, looked up): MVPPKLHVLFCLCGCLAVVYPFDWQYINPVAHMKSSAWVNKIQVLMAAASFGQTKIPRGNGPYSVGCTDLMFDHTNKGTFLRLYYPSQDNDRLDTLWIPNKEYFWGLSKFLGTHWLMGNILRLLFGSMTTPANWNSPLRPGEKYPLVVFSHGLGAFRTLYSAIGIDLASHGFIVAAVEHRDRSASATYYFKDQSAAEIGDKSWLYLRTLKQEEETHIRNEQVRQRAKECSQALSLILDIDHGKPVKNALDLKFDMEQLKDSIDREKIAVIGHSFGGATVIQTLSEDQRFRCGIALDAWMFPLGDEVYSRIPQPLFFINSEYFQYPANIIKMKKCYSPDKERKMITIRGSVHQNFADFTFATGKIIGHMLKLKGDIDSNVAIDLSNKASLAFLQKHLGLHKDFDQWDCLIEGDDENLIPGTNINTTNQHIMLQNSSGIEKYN
A number is an active result.

For O=C(NCC(c1cccs1)N1CCOCC1)c1ccccc1NS(=O)(=O)c1cccc([N+](=O)[O-])c1 (centres undefined) the results were PAFAH2 FP inh inactive, M18AAP inhibitor inactive, PAFAH1B3 inh inactive, PAFAH1B2 inh inactive, DSG3 Ab inh inactive and pPAFAH FP inh inactive.
`Cc1ccc([C@H]2C(C(=O)O)=CC[C@@H](c3cccs3)N2S(=O)(=O)c2ccc(C)cc2)cc1` gave PAFAH2 FP inh inactive, PAFAH1B3 inh inactive, PAFAH1B2 inh 27, DSG3 Ab inh inactive and pPAFAH FP inh inactive.
Screening CC(Oc1ccc(-c2ccccc2)c(F)c1)c1ccn(S(=O)(=O)c2ccc(Cl)cc2)n1 (centres undefined) returned PAFAH2 FP inh inactive, M18AAP inhibitor inactive, PAFAH1B3 inh inactive, PAFAH1B2 inh inactive, DSG3 Ab inh inactive and pPAFAH FP inh inactive.
Screening O=C1NCCCCC1NS(=O)(=O)c1ccc(F)c(F)c1 (centres undefined) returned PAFAH2 FP inh inactive, M18AAP inhibitor inactive, PAFAH1B3 inh inactive, PAFAH1B2 inh inactive, DSG3 Ab inh inactive and pPAFAH FP inh inactive.
Screening N#Cc1ccc(NC(=O)Cn2cnc(S(=O)(=O)N3CCc4ccccc43)c2)cc1 returned PAFAH2 FP inh inactive, M18AAP inhibitor inactive, PAFAH1B3 inh inactive, PAFAH1B2 inh inactive and pPAFAH FP inh inactive.
For C/C(=N\OCC(=O)Nc1cc(C)cc(C)c1)c1ccc2c(c1)OCCO2 the results were PAFAH2 FP inh inactive, M18AAP inhibitor inactive, PAFAH1B3 inh inactive, PAFAH1B2 inh inactive, DSG3 Ab inh inactive and pPAFAH FP inh inactive.
Screening O=C(OCc1ccc(Br)cc1)c1cc([N+](=O)[O-])ccc1N1CCOCC1 returned DSG3 Ab inh inactive.
For N#CCCN(C(=S)NC(=O)C1CCCCC1)c1ccccc1F the results were PAFAH2 FP inh inactive, PAFAH1B3 inh inactive, PAFAH1B2 inh inactive, DSG3 Ab inh inactive and pPAFAH FP inh inactive.
`CC(=O)c1ccc(NC(=O)c2ccc(C)c(S(=O)(=O)N3CCOCC3)c2)cc1` gave PAFAH2 FP inh inactive, M18AAP inhibitor inactive, PAFAH1B3 inh inactive, PAFAH1B2 inh inactive, DSG3 Ab inh 67 and pPAFAH FP inh inactive.
Screening S=C(Nc1ccc(N2CCOCC2)cc1)Nc1ccc2snnc2c1 returned PAFAH2 FP inh inactive, M18AAP inhibitor 30, PAFAH1B3 inh inactive, PAFAH1B2 inh inactive, DSG3 Ab inh inactive and pPAFAH FP inh inactive.
COc1cc(OC)c(NS(=O)(=O)c2cc(C(=O)NCCCN3CCOCC3)ccc2C)cc1Cl was read as DSG3 Ab inh inactive.
`CCc1ccccc1NC(=O)CC(=O)Nc1ccccc1CC` gave PAFAH2 FP inh inactive, M18AAP inhibitor inactive, PAFAH1B3 inh inactive, PAFAH1B2 inh inactive, DSG3 Ab inh inactive and pPAFAH FP inh inactive.
`Cc1ccccc1NC(=O)c1ccccn1` gave PAFAH2 FP inh inactive, M18AAP inhibitor inactive, PAFAH1B3 inh inactive, PAFAH1B2 inh inactive, DSG3 Ab inh inactive and pPAFAH FP inh 27.
For CC(C)NC(=O)COC(=O)c1ccc(Oc2ccccc2)cc1 the results were PAFAH2 FP inh 67, M18AAP inhibitor inactive, PAFAH1B3 inh inactive, PAFAH1B2 inh inactive and pPAFAH FP inh 26.
O=C(NCc1ccccc1)C1CCN(S(=O)(=O)c2cccc3cccnc23)CC1 was read as PAFAH2 FP inh inactive, M18AAP inhibitor inactive, PAFAH1B3 inh inactive, PAFAH1B2 inh inactive, DSG3 Ab inh 90 and pPAFAH FP inh inactive.
COc1ccc(/C(C)=N\NS(=O)(=O)c2ccccc2)cc1OC was read as PAFAH2 FP inh inactive, M18AAP inhibitor inactive, PAFAH1B3 inh inactive, PAFAH1B2 inh inactive and pPAFAH FP inh inactive.
Cc1nc2c(-c3ccccc3)c[nH]n2c(=O)c1Cc1ccccc1 was read as PAFAH2 FP inh inactive, M18AAP inhibitor inactive, PAFAH1B3 inh inactive, PAFAH1B2 inh inactive, DSG3 Ab inh 64 and pPAFAH FP inh inactive.
For COc1ccccc1CNS(=O)(=O)c1ccc(N2CCCC2)cc1Br the results were PAFAH2 FP inh inactive, PAFAH1B3 inh inactive, PAFAH1B2 inh inactive, DSG3 Ab inh inactive and pPAFAH FP inh inactive.
For N#C/C(=C(/O)COC(=O)Cc1c[nH]c2ccccc12)c1nc2ccccc2[nH]1 the results were PAFAH2 FP inh inactive, M18AAP inhibitor inactive, PAFAH1B3 inh inactive, PAFAH1B2 inh inactive and pPAFAH FP inh 25.
`O=C1NC(c2cccc3ccccc23)Nc2ccccc21` (centres undefined) gave PAFAH2 FP inh inactive, PAFAH1B3 inh inactive, PAFAH1B2 inh inactive and DSG3 Ab inh inactive.
Screening CN(C(=O)c1cc(COc2c(F)cccc2F)on1)C1CCOC1 (centres undefined) returned PAFAH2 FP inh inactive, M18AAP inhibitor inactive, PAFAH1B3 inh inactive, PAFAH1B2 inh inactive and pPAFAH FP inh inactive.
COc1ccc(C2CC(=O)Oc3cc(O)ccc32)cc1 (centres undefined) was read as PAFAH2 FP inh inactive, PAFAH1B3 inh inactive, PAFAH1B2 inh inactive, DSG3 Ab inh inactive and pPAFAH FP inh inactive.
Screening O=C1N=c2ccccc2=C1c1sc(Nc2ccc(O)cc2)nc1O returned PAFAH2 FP inh inactive, M18AAP inhibitor inactive, PAFAH1B3 inh inactive, PAFAH1B2 inh inactive and DSG3 Ab inh -15.
For O=C(Cc1ncc(C(F)(F)F)cc1Cl)NNc1cccc(F)n1 the results were PAFAH2 FP inh inactive, M18AAP inhibitor inactive, PAFAH1B3 inh inactive, PAFAH1B2 inh inactive, DSG3 Ab inh inactive and pPAFAH FP inh inactive.
NS(=O)(=O)c1ccc(N/N=C/c2ccc(O)c(O)c2O)c([N+](=O)[O-])c1 was read as PAFAH2 FP inh inactive, M18AAP inhibitor 50, PAFAH1B3 inh inactive, PAFAH1B2 inh inactive and DSG3 Ab inh inactive.
`CCN(Cc1ccccc1)C(=O)c1cc2cc(OC)c(OC)cc2[nH]1` gave PAFAH2 FP inh inactive, M18AAP inhibitor inactive, PAFAH1B3 inh inactive, PAFAH1B2 inh inactive, DSG3 Ab inh inactive and pPAFAH FP inh 33.
`CC1COCC(C)N1C1=C(Cl)C(=O)c2ccccc2C1=O` (centres undefined) gave PAFAH2 FP inh 43, PAFAH1B3 inh 44, PAFAH1B2 inh 35 and DSG3 Ab inh inactive.
For Cc1c(Cc2ccccc2)sc(N)c1C(N)=O the results were M18AAP inhibitor 42 and pPAFAH FP inh 28.
Cc1cccc(NC(=O)CSc2nnc(-c3ccco3)c(-c3ccco3)n2)c1 was read as PAFAH2 FP inh inactive, M18AAP inhibitor inactive, PAFAH1B3 inh inactive, PAFAH1B2 inh inactive and DSG3 Ab inh inactive.
For Cc1cccc(NC(=S)NCCSc2ccc(Cl)cc2)c1 the results were PAFAH2 FP inh inactive, M18AAP inhibitor inactive, PAFAH1B3 inh inactive, PAFAH1B2 inh 28 and pPAFAH FP inh inactive.
For COc1ccc(Cl)cc1NC(=O)CN1CCC(n2nnc3ccccc32)CC1 the results were PAFAH2 FP inh inactive, M18AAP inhibitor inactive, PAFAH1B3 inh inactive, PAFAH1B2 inh inactive and pPAFAH FP inh 25.
